SUMO Mot1 rescue: blocks SUMOylation pathway, rescuing yeast Mot1-301 growth | AID 2716 | growth rescue, % at 18.8 µM | S. cerevisiae Mot1-301 growth rescue, ATP luminescence, 38.5C; percent above DMSO median, 100 means doubled | actives 1% (n = 320,000);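 active = every valid replicate shows activation above 250% relative to neutral control wells; inactive = the rest, any valid replicate at or below 250%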;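 also: OY570 slx delta 5 strain wells were the positive control but not used for scaling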
AI-2 QS mod: Vibrio harveyi AI-2 quorum sensing modulation. activity change, % at 7.5 µM. AID 2094. actives 0.4% (n = 300,000). Vibrio harveyi JMH597 AI-2 luminescence/OD600 ratio, 9 h; stronger effect = lower value; strain lacks LuxN and CqsS sensors; 0 = neutral-control median; in the data active = activity change below about -75%, passing the limit was not always enough;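 also: luminescence divided by OD600 gain over 9 h not by final OD600 alone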
Bfl-1 A1 inh: inhibitors of the anti-apoptotic protein A1, read as caspase activation | actives 0.066% (n = 330,000) | MEF A1-2A-BIM cells, Caspase-Glo 3/7 luminescence, 3 h; percent of clofoctol response, vehicle zero | caspase activation, % (concentration not given with the values) | AID 2462;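 active = over half of replicate activation scores above 10%, or exactly half above 10 with the replicate mean above 10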
aDG glyco up: alpha-DG glycosylation activation; AID 624168; actives 0.22% (n = 360,000); activation, % at 10 µM; Pro5-aDG cells, alpha-DG glycosylation AlphaScreen (IIH6); 0% Pro5, 100% B10-LARGE cell signal;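 active = activation of at least 8% versus controls, or a plate z-score of at least 8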;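 also: Pro5 are CHO cells carrying HIG-tagged alpha-DG that lacks glycosylation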
ARNT TACC3 PPI: ARNT/TACC3 interaction disruption | Q9Y6A5 | AlphaScreen His-ARNT PAS-B/GST-TACC3 binding, luminescence; TACC3 fragment carries E629A point mutation | inhibition, % at 9.99 µM | actives 0.66% (n = 390,000);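 active = mean inhibition of replicates at least 50% and at least half of replicates each reaching 50%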;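 also: 0% = complete ARNT plus TACC3 wells and 100% = ARNT alone without TACC3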
Mot1 SUMO dose: SUMO pathway inhibitors in yeast Mot1-301 growth. shares compounds with SUMO Mot1 rescue. S. cerevisiae Mot1-301 galactose growth, ATP luminescence, 24 h; -100 = growth of slx-deleted rescue strain. growth activity, percent, % at 42 µM. 2,300 tested, under 10 active;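 active = Signal drops as the depositor expects, and the fitted half-maximal dose is no more than ten times the top valid tested dose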;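 also: more negative values mean stronger growth rescue toward the control strain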
Active calls of the source: *; . = no result shown; + = active, no number; [ ] = dose if it differs, or a comment. Only some compounds are listed: those with a hit (about 1.8% of all), similar ones and a draw of the others.

SMILES | SUMO Mot1 rescue | AI-2 QS mod | Bfl-1 A1 inh | aDG glyco up | ARNT TACC3 PPI | Mot1 SUMO dose
Nc1ccc2ccc(O)cc2c1 | . | . | . | 0.5 | 5.9 | .
Nc1ccc(O)c2c1C(=O)c1ccccc1C2=O | -42.9 | 30.9 | 0.0 | -0.2 | 42.1 | .
CCC(=O)Nc1ccc2c(c1)C(=O)N(C)C[C@H](OC)[C@H](C)CN(C(=O)NC(C)C)[C@@H](C)CO2 | . | . | . | . | -7.6 | .
COc1ccc(NC(=O)Nc2ccccc2C(=O)N2CCCC2)cc1 | 739.5* | 13.3 | -2.3 | -0.2 | -1.9 | -0.3
COc1ccccc1CNC(=O)C1CCC(CNS(=O)(=O)c2ccc(C)cc2)CC1 (stereo not given) | 625.2* | -2.1 | -0.9 | 0.1 | 7.6 | 0.0
COc1ccc(NC(=O)Nc2nnc(Cc3ccccc3)s2)cc1 | -2.2 | -15.8 | -0.3 | 0.1 | 5.7 | .
COc1ccc(C(=O)CC(=O)C(=O)Nc2ccc(C)c(Cl)c2)cc1 | 918.2* | 58.0 | -1.0 | -0.1 | 9.2 | 0.6
COc1cc(/C=N/NC(=O)C2=NNC(=O)C2C)ccc1O (stereo not given) | -13.9 | 7.9 | -2.5 | 0.1 | 2.2 | .
COCC(C)NC(=O)CCSc1nc(-c2ccc(OC)cc2)cc(C(F)(F)F)n1 (stereo not given) | 2.5 | 22.3 | -0.5 | 0.4 | . | .
CCCSc1nc(=O)n2cccc(C)c2n1 | 625.8* | 4.7 | -0.1 | 2.3 | 2.9 | 1.3
Cc1ccc2nc(NC(=O)C3CCN(S(=O)(=O)c4cccnc4)CC3)sc2c1 | 774.5* | -53.0 | -1.4 | 0.2 | 3.4 | 0.3
Nc1nnc(COc2ccc(Br)cc2Br)s1 | + | 37.1 | -0.8 | 0.1 | 3.7 | 1.0
Clc1ccccc1CSc1nnc(-c2ccncc2)o1 | 37.7 | -31.5 | -3.1 | -0.1 | -4.0 | .
C[C@@]12C(=O)Nc3ccc(Br)cc3C(=O)N1[C@H]1c3ccccc3OC[C@@H]1[C@@H]2c1ccccc1 | + | . | 0.3 | -0.1 | -2.3 | -1.1
COCCCNC(=O)c1cc(C(=O)c2c(-c3c(Cl)cccc3Cl)noc2C)c[nH]1 | + | 19.9 | -0.2 | 0.8 | -12.5 | -0.2
CCc1ccc2c(c1)C(c1ccc([N+](=O)[O-])cc1)=NNC(c1ccc(C)cc1)=N2 | 406.8* | 16.9 | 0.8 | 0.0 | 3.0 | 0.2
CCCC(=O)NC(=S)NNC(=O)c1ccc([N+](=O)[O-])cc1 | 23.0 | -35.2 | 0.5 | 0.0 | 31.4 | .
COc1ccc(-n2c(SCC(=O)NCC3CCCO3)nc3c(c2=O)SCC3)cc1OC (stereo not given) | 672.0* | 29.3 | 1.1 | 0.3 | -4.0 | -0.4
Cc1cccc(NS(=O)(=O)c2ccc3[nH]c(=O)cc(C(=O)O)c3c2)c1 | 543.6* | 13.9 | 0.0 | 0.3 | -0.4 | 1.0[21 µM]
CN1CCN(CC(=O)N2c3ccccc3C(=O)Nc3cccnc32)CC1 | + | 2.7 | 0.3 | . | . | 0.1
CCc1nnc(NC(=O)CSc2nc3c(cc2C#N)CCCC3)s1 | 735.8* | 18.3 | -2.3 | 0.1 | . | 0.9
C[C@H]1CN([C@@H](C)CO)C(=O)c2cc(C3=CCCC3)cnc2O[C@@H]1CN(C)Cc1ccccc1 | . | . | . | . | -0.2 | .
COc1ccccc1NS(=O)(=O)c1cc(NC(=O)c2ccc(Cl)nc2)ccc1Cl | 4.3 | 21.0 | 1.4 | 1.7 | -3.8 | .
CC(=O)Nc1cccc(/C(C)=N/NC(=O)c2cccc(S(=O)(=O)N3CCCC3)c2)c1 | . | . | . | 0.0 | . | .
Cc1ccc(NC(=O)C(=O)NCC2CCCN2S(=O)(=O)c2cccs2)cc1 (stereo not given) | 464.1* | 10.4 | 1.7 | 0.1 | 3.7 | 0.4
SMILES | SUMO Mot1 rescue | AI-2 QS mod | Bfl-1 A1 inh | aDG glyco up | ARNT TACC3 PPI | Mot1 SUMO dose
O=C(CSc1nc(=O)n2ccccc2n1)N1CCN(c2ccccc2)CC1 | 559.0* | 37.6 | 0.5 | -0.2 | . | 0.6
O=C(NNC(=O)c1csc(N2CCOCC2)n1)c1ccc(Cl)nc1 | 451.8* | . | 0.6 | 0.0 | -5.6 | 0.4
O=C(Cn1nc(-c2ccccc2)c2ccccc2c1=O)Nc1ccc(O)cc1 | 3.1 | 1.9 | 0.4 | 0.2 | -8.4 | .
COc1ccc(CN2C(=O)c3c(c(C)n(C)c3C)C2C(=O)NC2CCC(C)CC2)cc1 (stereo not given) | 696.7* | 9.0 | 0.0 | 1.1 | -2.3 | -0.7
CCC1C(c2ccccc2)N(C)C(c2ccccc2)CC1(O)c1ccccc1 (stereo not given) | 177.8 | 98.9 | 0.0 | 0.3 | -0.8 | .
CC(C)COc1ccc(C(=O)Nc2ccc([N+](=O)[O-])cc2)cc1 | 690.6* | -23.9 | -0.5 | 0.1 | -10.8 | -0.2
Cc1ccc(OCCNc2ccc(C(F)(F)F)cc2[N+](=O)[O-])cc1 | 2.7 | 8.6 | -0.2 | -0.2 | -1.9 | .
N#CC1(NC(=O)COC(=O)c2nc(Cl)ccc2Cl)CCCCC1 | 0.5 | 13.4 | 0.4 | -0.1 | -7.6 | .
C[C@@H]1CN([C@H](C)CO)C(=O)c2cc(NC(=O)Nc3ccc(F)cc3)ccc2O[C@@H]1CN(C)C | . | . | . | . | -25.7 | .
CCOC(=O)c1[nH]c2ccc(Br)cc2c1NC(=O)CCN1CCOCC1 | 413.1* | 1.3 | -0.4 | 0.0 | -2.0 | -1.0
COc1ccc(-c2csc(NC(=O)CS(=O)(=O)c3ccc(F)cc3)n2)cc1OC | 555.2* | 6.8 | 0.7 | -0.3 | 0.4 | -0.3
O=C(NC1CCCCC1)c1ccc2snnc2c1 | 528.9* | . | -0.1 | 0.1 | 7.8 | 0.3
COc1ccc2cc(C#N)c(Nc3cccc(F)c3)nc2c1 | 572.1* | 8.2 | 0.1 | -0.4 | -0.9 | 0.2
O=C(c1ccco1)c1nc2c(n1O)CCCCC2 | -22.9 | 11.1 | 2.2 | 0.0 | -3.3 | .
COC(=O)CN1C(=O)c2cccc3cccc1c23 | 797.5* | 27.8 | 0.0 | 0.0 | -6.2 | -0.6
C/C=C/c1ccc([C@H]2[C@H]3CN(S(=O)(=O)c4ccc(OC)cc4)CCCCN3[C@H]2CO)cc1 | . | . | . | . | 7.0 | .
CCOC(=O)C1CCN(Cc2ccc3ccccc3c2)CC1 | -6.6 | 24.2 | 0.5 | 0.2 | -1.7 | .
Cc1noc(C)c1NC(=O)N(C)C[C@@H]1Oc2ccc(NS(=O)(=O)c3cccs3)cc2CC(=O)N([C@H](C)CO)C[C@@H]1C | . | . | . | . | 7.3 | .
CC(C)NC(=O)c1ccccc1-c1ccccc1 | 467.5* | 24.5 | 0.5 | 0.0 | -2.6 | 0.6
CC1=C(C(=O)OCc2ccccc2)C(c2cccc(F)c2)NC(=O)N1 (stereo not given) | 611.2* | 64.9 | -1.9 | 0.3 | -0.7 | -0.1
O=C(Cc1ccncc1)NCC[C@H]1CC[C@@H](NC(=O)C2CC2)[C@H](CO)O1 | . | . | . | . | 4.5 | .
O=C(COC(=O)c1cc([N+](=O)[O-])ccc1N1CCOCC1)Nc1cccc(F)c1 | 694.1* | 37.6 | 0.4 | 0.2 | . | -0.6
COc1ccc(NC2=C(C)C(=O)CC2)cc1 | 593.8* | 13.1 | -0.5 | -0.5 | -2.6 | -0.2

Screening data: PubChem BioAssay, several laboratories
